Reference: PubChem BioAssay (EPA / NIEHS)
“And” between values parts separate entries of the source, which are not always exact repeats. Equal entries are not always repeated. The source made the active and inactive calls. Rule for the calls: active = hit-call score of the fitted dose curve at least 0.9, where 1 is the maximum; inactive = score below 0.9.

Each compound was assayed on Collagen III, COL3A1 (gene 1281) (assay: BSK_MyoF_CollagenIII: BioMAP Diversity Plus: MyoF Assay for Collagen III Biomarker Activity (AID 2284239)). Details: primary human lung fibroblasts.
Summary of the method: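 Lung fibroblast culture; 24 h compound exposure; collagen III by ELISA; gain-of-signal fit vs DMSO baseline.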
With `Cc1c([N+](=O)[O-])cc2c(c1[N+](=O)[O-])C(C)(C)CC2(C)C` the outcome was “inactive”.
With `Nc1ccc([N+](=O)[O-])cc1Cl` the outcome was “inactive”.
For `O=S(=O)(F)C(F)(F)C(F)(F)C(F)(F)C(F)(F)C(F)(F)C(F)(F)C(F)(F)C(F)(F)F`, the outcome was “inactive”.
`CCCCC(CC)COC(=O)c1c(Br)c(Br)c(Br)c(Br)c1C(=O)OCC(CC)CCCC` (configuration not stated) was tested, and the outcome was “inactive”.
`CCOP(=S)(S)OCC` was tested, and the outcome was “inactive”.
With `Cc1ccc2c(c1N)C(=O)c1ccccc1C2=O` the AC50 was 1.43 µM (active).
In the case of `CC(Cl)CN(C)C` (configuration not stated), the outcome is reported as “inactive”.
For `CCCCC(CC)COP(=O)(Oc1ccccc1)Oc1ccccc1` (configuration not stated), the AC50 was 9.45 µM (active).
In the case of `OCC(F)(F)OC(F)(F)C(F)(F)OC(F)(F)C(F)(F)OC(F)(F)F`, the AC50 is reported as 19.7 µM (active) and 23.9 µM (active).
`CCOP(=S)(NC(C)C)Oc1ccccc1C(=O)OC(C)C` (configuration not stated) was tested, and the outcome was “inactive”.
In the case of `OCC(F)(F)OC(F)(F)C(F)(F)OC(F)(F)CO`, the outcome is reported as “inactive”.
With `O=C(O)C(F)(OC(F)(F)C(F)(F)C(F)(F)F)C(F)(F)F` (configuration not stated) the outcome was “inactive”.
For `COP(N)(=S)OC`, the outcome was “inactive”.
For `O=c1ssc(Cl)c1Cl`, the AC50 was 9.69 µM (active).
`N#Cc1cc([N+](=O)[O-])ccc1N` was tested, and the outcome was “inactive”.
With `CC(C)Nc1ccc(Nc2ccccc2)cc1` the AC50 was 20 µM (active).
For `C=CC(=O)OCC(CC)(COC(=O)C=C)COC(=O)C=C`, the AC50 was 4.87 µM (active).
For `CCCCOCCOP(=O)(OCCOCCCC)OCCOCCCC`, the outcome was “inactive”.
With `COC(=O)C(F)(F)C(F)(F)OC(F)(C(F)(F)F)C(F)(F)OC(F)=C(F)F` (configuration not stated) the outcome was “inactive”.
With `CC(C)(C)c1ccccc1OP(=O)(Oc1ccccc1)Oc1ccccc1` the AC50 was 25.2 µM (active).
In the case of `CCOP(=S)(OCC)SCn1nnc2ccccc2c1=O`, the outcome is reported as “inactive”.
In the case of `OCC(F)(F)OC(F)(F)C(F)(F)OC(F)(F)C(F)(F)OC(F)(F)CO`, the outcome is reported as “inactive”.
